Experimental data as given in PubChem BioAssay (EPA / NIEHS).
Values joined by “and” are separate entries in the source; they are usually repeats but may differ in a detail not shown here. Identical values can stand only once. Results filed as inconclusive are left out. The source holds several records for some structures; these can differ, active in one and inactive in another. Active and inactive are the calls of the source. The calls were made as follows, unless noted: active = hit-call score of the fitted dose curve at least 0.9, where 1 is the maximum; inactive = score below 0.9.

Assays:
[1] = read-out: Monokine induced gamma interferon (MIG), CXCL9 (gene 4283); assay: BSK_SAg_MIG: BioMAP Diversity Plus: SAg Assay for Monokine induced gamma interferon (MIG) Biomarker Activity (AID 2283092); settings: primary human HUVEC with PBMC; actives raise or lower the signal
Outline: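 HUVEC plus human PBMC co-culture, chemicals dosed and MIG (CXCL9) quantified by ELISA at 24 h. Bidirectional curve fitting against DMSO as negative control and baseline, so both gain and loss of signal count as activity.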

[2] = BSK_SAg_PBMCCytotoxicity: PBMC Cytotoxicity Assessment in the BioMAP Diversity Plus: SAg Assay (AID 2283093); settings: primary human HUVEC with PBMC;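 also: PBMC viability measured as Alamar Blue reduction fluorescence at 546/580 nm; fitted both ways against DMSO so a hit may be loss or gain of signal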;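 as to AC50: PBMC superantigen activated with SEB plus TSST-1 one hour after compound addition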
Outline: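 Compound added to 75,000 PBMC/well for 1 h; SEB and TSST-1 then added at 20 ng/mL final each; 90 h incubation; Alamar Blue 6 h; read 546/580 nm ex/em. Activity fitted bidirectionally relative to DMSO baseline.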

[3] = read-out: Interleukin-8 (IL8), CXCL8 (gene 3576); assay: BSK_SAg_IL8: BioMAP Diversity Plus: SAg Assay for Interleukin-8 (IL8) Biomarker Activity (AID 2283094); settings: primary human HUVEC with PBMC; actives raise or lower the signal
Outline: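 Human umbilical vein endothelial cells co-cultured with peripheral blood mononuclear cells; IL-8 measured by ELISA 24 h after chemical dosing. Bidirectional concentration-response fitting used DMSO as negative control and activity baseline.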

[4] = BSK_SAg_Proliferation: Cell Proliferation Assessment in the BioMAP Diversity Plus: SAg Assay (AID 2283095); settings: primary human HUVEC with PBMC;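 also: relative cell number as total protein by SRB absorbance in sub-confluent culture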
Outline: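 Human umbilical vein endothelial cells co-cultured with peripheral blood mononuclear cells; total protein measured by sulforhodamine B staining (0.1% SRB after 10% TCA fixation), absorbance at 560 nm, at 96 h. Bidirectional fit against DMSO baseline.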

[5] = BSK_SAg_SRB: Viability Assessment in the BioMAP Diversity Plus: SAg Assay (AID 2283096); settings: primary human HUVEC with PBMC;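 also: cells read one day after compound addition; hits may be either gain or loss of signal compared with DMSO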
Outline: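 Total protein by sulforhodamine B staining, 24 h after dosing, in HUVEC–PBMC co-culture; DMSO-referenced bidirectional fitting.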

[6] = read-out: E-selectin (Homo sapiens) (UniProt P16581); assay: BSK_SAg_Eselectin: BioMAP Diversity Plus: SAg Assay for Eselectin Biomarker Activity (AID 2283091); settings: primary human HUVEC with PBMC; actives raise or lower the signal
Outline: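 Endpoint values derive from bidirectional fitting relative to DMSO, using ELISA-measured E-selectin in a human vascular co-culture (umbilical vein endothelium plus PBMC) sampled 24 h after dosing.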

[7] = target: rat CYP2A2, Cyp2a2 (gene 24895) (UniProt P15149); assay: NVS_ADME_rCYP2A2: NovaScreen (NVS) CYP450-related Enzyme Activity (ADME) Assay for rat CYP2A2 (AID 2283116; active = hit-call score of the fitted dose curve at least 0.9, where 1 is the maximum)
rat CYP2A2, Cyp2a2 (gene 24895), sequence (P15149 whole entry, looked up): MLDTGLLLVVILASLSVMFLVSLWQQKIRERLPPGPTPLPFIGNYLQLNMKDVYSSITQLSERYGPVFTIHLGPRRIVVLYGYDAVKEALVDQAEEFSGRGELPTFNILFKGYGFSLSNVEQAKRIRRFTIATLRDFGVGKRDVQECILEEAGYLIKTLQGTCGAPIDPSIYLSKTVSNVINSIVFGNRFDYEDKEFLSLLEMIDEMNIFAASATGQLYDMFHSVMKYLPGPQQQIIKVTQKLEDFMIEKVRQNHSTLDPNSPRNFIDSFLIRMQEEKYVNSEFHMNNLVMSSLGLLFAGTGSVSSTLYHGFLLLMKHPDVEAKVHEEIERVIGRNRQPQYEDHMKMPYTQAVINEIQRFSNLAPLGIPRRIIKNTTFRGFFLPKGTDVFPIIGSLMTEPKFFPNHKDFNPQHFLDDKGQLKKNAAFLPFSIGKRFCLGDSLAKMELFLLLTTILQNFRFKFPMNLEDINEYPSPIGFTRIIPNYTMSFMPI
Outline: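 Cell-free recombinant rat CYP2A2 activity with fluorogenic substrate, fluorescence read 0.2 h after dosing. Chemicals screened at 10 uM in duplicate, hits then run in concentration-response up to 20 uM; signal loss versus acetonitrile baseline.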

[8] = target: human CYP2A6, CYP2A6 (gene 1548) (UniProt P11509); assay: NVS_ADME_hCYP2A6: NovaScreen (NVS) CYP450-related Enzyme Activity (ADME) Assay for human CYP2A6 (AID 2283099; active = hit-call score of the fitted dose curve at least 0.9, where 1 is the maximum)
human CYP2A6, CYP2A6 (gene 1548), sequence (P11509 whole entry, looked up): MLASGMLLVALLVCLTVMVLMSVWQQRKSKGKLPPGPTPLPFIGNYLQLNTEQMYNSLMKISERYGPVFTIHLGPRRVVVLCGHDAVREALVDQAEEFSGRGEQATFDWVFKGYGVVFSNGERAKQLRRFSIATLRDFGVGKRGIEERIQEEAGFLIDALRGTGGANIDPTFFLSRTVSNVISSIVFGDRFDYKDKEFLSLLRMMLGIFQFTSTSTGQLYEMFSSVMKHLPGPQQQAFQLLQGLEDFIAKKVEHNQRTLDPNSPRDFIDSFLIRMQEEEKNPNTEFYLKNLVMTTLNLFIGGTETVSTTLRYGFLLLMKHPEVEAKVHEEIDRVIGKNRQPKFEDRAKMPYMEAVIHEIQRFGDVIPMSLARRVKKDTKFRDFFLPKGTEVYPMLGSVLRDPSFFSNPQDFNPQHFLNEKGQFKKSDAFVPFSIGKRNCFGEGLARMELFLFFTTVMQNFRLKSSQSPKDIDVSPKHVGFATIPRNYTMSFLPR
Outline: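 Loss of fluorescence signal relative to acetonitrile vehicle reported CYP2A6 inhibition in a cell-free system using insect-cell-derived enzyme. Readings were taken at 0.5 h; top concentration in follow-up dose series was 20 uM.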

[9] = target: human CYP1A1, CYP1A1 (gene 1543) (UniProt P04798); assay: NVS_ADME_hCYP1A1: NovaScreen (NVS) CYP450-related Enzyme Activity (ADME) Assay for human CYP1A1 (AID 2283100; active = hit-call score of the fitted dose curve at least 0.9, where 1 is the maximum)
human CYP1A1, CYP1A1 (gene 1543), sequence (P04798 whole entry, looked up): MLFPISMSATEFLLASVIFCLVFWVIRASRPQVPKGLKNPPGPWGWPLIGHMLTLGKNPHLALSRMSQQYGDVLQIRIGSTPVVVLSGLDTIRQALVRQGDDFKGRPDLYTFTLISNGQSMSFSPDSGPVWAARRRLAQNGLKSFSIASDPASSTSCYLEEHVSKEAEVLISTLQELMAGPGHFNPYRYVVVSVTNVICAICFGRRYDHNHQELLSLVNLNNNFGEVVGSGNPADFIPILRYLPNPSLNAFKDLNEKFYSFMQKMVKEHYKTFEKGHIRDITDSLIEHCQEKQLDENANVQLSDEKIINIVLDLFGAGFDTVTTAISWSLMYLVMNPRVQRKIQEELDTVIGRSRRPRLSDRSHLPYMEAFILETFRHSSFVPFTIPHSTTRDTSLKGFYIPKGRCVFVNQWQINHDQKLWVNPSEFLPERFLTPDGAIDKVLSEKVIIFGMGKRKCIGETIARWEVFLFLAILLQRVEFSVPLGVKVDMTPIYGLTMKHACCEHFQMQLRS
Outline: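 Inhibition of recombinant CYP1A1 turnover was assessed fluorometrically in a biochemical format 1 h after compound exposure. Testing began at 10 uM in duplicate and progressed to concentration series reaching 20 uM, with on-plate positive and negative controls.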

[10] = target: human CYP2B6, CYP2B6 (gene 1555) (UniProt P20813); assay: NVS_ADME_hCYP2B6: NovaScreen (NVS) CYP450-related Enzyme Activity (ADME) Assay for human CYP2B6 (AID 2283101; active = hit-call score of the fitted dose curve at least 0.9, where 1 is the maximum)
human CYP2B6, CYP2B6 (gene 1555), sequence (P20813 whole entry, looked up): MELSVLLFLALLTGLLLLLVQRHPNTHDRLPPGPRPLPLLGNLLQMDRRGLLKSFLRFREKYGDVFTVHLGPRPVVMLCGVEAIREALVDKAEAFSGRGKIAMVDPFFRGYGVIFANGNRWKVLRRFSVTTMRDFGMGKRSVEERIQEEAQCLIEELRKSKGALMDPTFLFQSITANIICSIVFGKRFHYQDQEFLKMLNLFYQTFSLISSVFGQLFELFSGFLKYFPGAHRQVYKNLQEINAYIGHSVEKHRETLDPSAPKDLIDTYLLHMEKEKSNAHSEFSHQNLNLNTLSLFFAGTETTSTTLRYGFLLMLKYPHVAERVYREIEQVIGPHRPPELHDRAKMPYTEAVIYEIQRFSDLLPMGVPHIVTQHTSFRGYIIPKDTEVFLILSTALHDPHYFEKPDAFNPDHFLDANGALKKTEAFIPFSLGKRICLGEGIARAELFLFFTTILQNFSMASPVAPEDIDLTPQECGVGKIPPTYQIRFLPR
Outline: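 Recombinant human CYP2B6 with fluorogenic substrate, read by fluorescence intensity 1 h after dosing. Primary screen in duplicate at 10 uM, actives followed in concentration series; signal loss relative to acetonitrile control.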

[11] = target: human CYP1A2, CYP1A2 (gene 1544) (UniProt P05177); assay: NVS_ADME_hCYP1A2: NovaScreen (NVS) CYP450-related Enzyme Activity (ADME) Assay for human CYP1A2 (AID 2283102; active = hit-call score of the fitted dose curve at least 0.9, where 1 is the maximum;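 as to AC50: potency for inhibition since loss of fluorescence marks reduced CYP1A2 activity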)
human CYP1A2, CYP1A2 (gene 1544), sequence (P05177 whole entry, looked up): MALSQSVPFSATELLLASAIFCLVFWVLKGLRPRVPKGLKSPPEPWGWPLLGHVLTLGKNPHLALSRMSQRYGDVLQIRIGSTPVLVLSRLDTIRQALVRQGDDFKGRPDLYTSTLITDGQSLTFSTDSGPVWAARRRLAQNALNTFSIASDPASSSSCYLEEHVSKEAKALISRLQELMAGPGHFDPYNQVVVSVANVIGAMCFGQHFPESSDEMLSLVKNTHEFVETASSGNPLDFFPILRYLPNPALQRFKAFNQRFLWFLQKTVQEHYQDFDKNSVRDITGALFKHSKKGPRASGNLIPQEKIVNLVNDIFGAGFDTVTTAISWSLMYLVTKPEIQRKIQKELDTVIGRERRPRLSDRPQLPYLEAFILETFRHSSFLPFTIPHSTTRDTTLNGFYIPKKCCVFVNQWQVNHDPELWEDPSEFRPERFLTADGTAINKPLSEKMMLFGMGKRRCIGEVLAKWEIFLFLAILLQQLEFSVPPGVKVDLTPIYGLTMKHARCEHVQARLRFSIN
Outline: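 Inhibition scored as decrease in fluorescent product versus acetonitrile negative control. Enzyme: insect-cell recombinant human CYP1A2, substrate-specific, cell-free. Reading at 0.5 h; 10 uM duplicate initial screen with positive and negative controls on every plate.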

[12] = target: human CYP2C9, CYP2C9 (gene 1559) (UniProt P11712); assay: NVS_ADME_hCYP2C9: NovaScreen (NVS) CYP450-related Enzyme Activity (ADME) Assay for human CYP2C9 (AID 2283108; active = hit-call score of the fitted dose curve at least 0.9, where 1 is the maximum)
human CYP2C9, CYP2C9 (gene 1559), sequence (P11712 whole entry, looked up): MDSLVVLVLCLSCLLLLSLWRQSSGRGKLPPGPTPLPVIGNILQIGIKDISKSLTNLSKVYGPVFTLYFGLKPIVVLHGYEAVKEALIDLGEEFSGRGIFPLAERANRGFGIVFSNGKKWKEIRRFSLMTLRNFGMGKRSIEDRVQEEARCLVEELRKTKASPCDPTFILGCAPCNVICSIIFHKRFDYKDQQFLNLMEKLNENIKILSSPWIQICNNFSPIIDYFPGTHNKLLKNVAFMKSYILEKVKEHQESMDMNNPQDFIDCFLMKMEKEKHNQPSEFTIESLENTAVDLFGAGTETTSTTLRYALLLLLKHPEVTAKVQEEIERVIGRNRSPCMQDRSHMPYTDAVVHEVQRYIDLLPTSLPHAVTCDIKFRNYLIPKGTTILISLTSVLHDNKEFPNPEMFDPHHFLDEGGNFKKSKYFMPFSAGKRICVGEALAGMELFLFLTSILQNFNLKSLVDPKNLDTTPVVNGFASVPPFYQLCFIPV
Outline: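 Fluorescence readout of CYP2C9 activity (SF9-expressed human enzyme) at 0.75 h. The primary screen used 10 uM in duplicate, with concentration-response follow-up for actives; acetonitrile was the negative control.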

[13] = target: Cytochrome P450 2C19 (Homo sapiens) (UniProt P33261); assay: NVS_ADME_hCYP2C19: NovaScreen (NVS) CYP450-related Enzyme Activity (ADME) Assay for human CYP2C19 (AID 2283113; active = hit-call score of the fitted dose curve at least 0.9, where 1 is the maximum;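 also: potency for inhibition seen as loss of fluorescent signal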)
Outline: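 Biochemical CYP2C19 inhibition screen: insect-cell recombinant protein plus fluorescent substrate, 1 h, fluorescence intensity. Acetonitrile defined baseline activity. Single 10 uM concentration in duplicate, with concentration-response follow-up for actives.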

Measured: AC50

E-selectin (Homo sapiens), sequence (P16581 whole entry, looked up): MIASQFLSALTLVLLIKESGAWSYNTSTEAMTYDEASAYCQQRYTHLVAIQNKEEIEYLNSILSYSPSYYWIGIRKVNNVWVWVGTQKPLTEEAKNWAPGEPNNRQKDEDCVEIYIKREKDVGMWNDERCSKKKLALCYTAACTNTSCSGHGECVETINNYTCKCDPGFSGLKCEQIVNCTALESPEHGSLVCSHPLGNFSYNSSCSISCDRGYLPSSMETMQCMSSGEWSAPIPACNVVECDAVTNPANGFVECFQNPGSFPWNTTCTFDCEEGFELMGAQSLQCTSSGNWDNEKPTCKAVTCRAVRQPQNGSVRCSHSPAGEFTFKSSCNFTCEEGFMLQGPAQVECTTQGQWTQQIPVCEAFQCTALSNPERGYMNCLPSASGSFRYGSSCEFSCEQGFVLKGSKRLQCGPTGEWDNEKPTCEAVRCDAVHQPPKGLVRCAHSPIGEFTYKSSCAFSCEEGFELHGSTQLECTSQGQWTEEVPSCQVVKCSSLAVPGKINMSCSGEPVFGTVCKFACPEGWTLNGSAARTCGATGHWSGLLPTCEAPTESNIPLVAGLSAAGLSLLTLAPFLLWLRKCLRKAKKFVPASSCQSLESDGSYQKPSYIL

CCSC(C)CC1CC(=O)C(C(CC)=NOC/C=C/Cl)=C(O)C1 (stereo not drawn)
inactive: [1] | [2] | [3] | [4] | [5]

BrCCBr
inactive: [6] | [1] | [2] | [4] | [5] | [7]

CCCCC(CC)CO[N+](=O)[O-] (stereo not drawn)
inactive: [6] | [1] | [2] | [4] | [5]

Cc1ccccc1N
inactive: [6] | [1] | [2] | [3] | [4] | [5]

O=C(O)CCC(F)(C(F)(F)F)C(F)(F)F
inactive: [6] | [1] | [2] | [4] | [5]

C=CC(=O)OCCCCCC(C)C
inactive: [6] | [1] | [2] | [4] | [5]

CC(C)CCCCCCOC(=O)c1ccccc1C(=O)OCCCCCCC(C)C
inactive: [1] | [2] | [3] | [4]
active: [6] 0.016 µM | [5] 0.206 µM

C(=NC1CCCCC1)=NC1CCCCC1
active: [6] 3.97 µM | [1] 12.6 µM | [2] 16.5 µM | [4] 0.499 µM | [5] 30 µM

COc1cc(-c2ccc(N)c(OC)c2)ccc1N
inactive: [1] | [2] | [3] | [4] | [5] | [8] | [11]
active: [6] 11.8 µM | [3] 7.64 µM | [4] 11.8 µM | [9] 3.13 µM and 3.48 µM | [10] 6.76 µM and 3.92 µM | [11] 1.27 µM | [12] 7.03 µM | [13] 3.49 µM and 2.33 µM

ClC(Cl)=C(Cl)C(Cl)=C(Cl)Cl
inactive: [6] | [1] | [3] | [5]
active: [2] 33.1 µM | [4] 31.7 µM

CC(C)c1ccc(CO)cc1
inactive: [6] | [1] | [2] | [3] | [4] | [5]

O=S(=O)(c1ccc(Cl)cc1)c1ccc(Cl)cc1
inactive: [6] | [1] | [2] | [3] | [4] | [5]
active: [10] 2.89 µM | [13] 1.39 µM and 821 nM
